Assay outcomes deposited in PubChem by National Center for Advancing Translational Sciences (NCATS).
DT40 TDP1 no CPT = qHTS for Inhibitors of human tyrosyl-DNA phosphodiesterase 1 (TDP1): qHTS in cells in absence of CPT | DT40 Tdp1-/- hTDP1 cells, no CPT, ATP luminescence, 48 h | Potency, µM (highest dose often 46.2 µM), without a hit: at the highest dose activity change, negative = growth inhibition, most hits filed as inhibitors | 420,000 tested, 15% active | AID 686978, 2013; note: potency is the fitted concentration of half-maximal effect; nearly all actives have a fitted effect of over 55% in size
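Luminescent ATP content (CellTiter-Glo) served as the growth readout. Knockout chicken DT40 cells expressing human TDP1 were exposed to compounds without camptothecin for a minimum 48 hr at 37 °C.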
IL-1B inflam inh = inhibitors of inflammasome signaling (IL-1 beta secretion) | THP-1 LPS/ATP IL-1B secretion, AlphaLISA, 16 h; active compounds read low | 360,000 tested, 4.7% active | activity change, % at 57.5 µM | AID 743279; in the data active = activity change below about -50%; inconclusive = mostly about -30% to -49%
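THP-1 cells pretreated 1 hr with compounds (up to 57.5 uM final), then stimulated with LPS (250 ng/mL final) plus ATP (1.25 mM final); secreted IL-1B measured by AlphaLISA after 16 hr, decreased signal indicating inhibition.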
HT1080 IDH1KD tx = kills HT-1080 cells with IDH1 knockdown | Potency, µM (top dose mostly 46.1 µM), inactives show at the highest dose activity, negative = toxicity, actives largely listed as cytotoxic | HT-1080 IDH1 knockdown viability, ATP luminescence, 48 h | 360,000 tested, 2% active;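 note: potency is the fitted concentration of half-maximal effect; 0% = DMSO wells and -100% = cell-free medium wells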
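IDH1KD HT-1080 cells, 750/well, RPMI + 5% FBS; compound pinned after 2 h settling; 48 h, 37 °C; CellTiter-Glo luminescence; % activity normalised to DMSO and no-cell wells; curves fitted, classed by r2 and efficacy.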
HT1080NT lethal = kills 2HG-producing HT-1080-NT fibrosarcoma cells. Potency, µM (doses to about 46.1 µM), inactives show top-dose activity, negative = less viability, usual class: cytotoxic. 360,000 tested, 1.6% active. HT-1080-NT fibrosarcoma viability, CellTiter-Glo ATP luminescence, 48 h;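 note: NT is the 2HG producing partner of a matched IDH1 knockdown line; potency is the fitted concentration of half-maximal effect; 0% = DMSO-treated cells and -100% = media-only wells without cells; nearly all actives have a fitted effect of over 55% in size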
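HT-1080-NT fibrosarcoma cells (2HG-overproducing), 750 cells/well in RPMI with 5% FBS, dosed after 2 h and incubated 48 h at 37C. CellTiter-Glo luminescence normalized to DMSO and no-cell wells; concentration-response curves fitted and classed.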
12-LOX inh = inhibitors of human 12S-lipoxygenase ALOX12; P18054; purified 12hLO, xylenol orange hydroperoxide absorbance; Potency, µM (titrated, usually from 108 µM), without a hit: at the highest dose activity change, negative = inhibition, most hits filed as inhibitors; 580,000 tested, 1.1% active; note: potency is the fitted concentration of half-maximal effect
Target sequence (P18054 whole entry, looked up): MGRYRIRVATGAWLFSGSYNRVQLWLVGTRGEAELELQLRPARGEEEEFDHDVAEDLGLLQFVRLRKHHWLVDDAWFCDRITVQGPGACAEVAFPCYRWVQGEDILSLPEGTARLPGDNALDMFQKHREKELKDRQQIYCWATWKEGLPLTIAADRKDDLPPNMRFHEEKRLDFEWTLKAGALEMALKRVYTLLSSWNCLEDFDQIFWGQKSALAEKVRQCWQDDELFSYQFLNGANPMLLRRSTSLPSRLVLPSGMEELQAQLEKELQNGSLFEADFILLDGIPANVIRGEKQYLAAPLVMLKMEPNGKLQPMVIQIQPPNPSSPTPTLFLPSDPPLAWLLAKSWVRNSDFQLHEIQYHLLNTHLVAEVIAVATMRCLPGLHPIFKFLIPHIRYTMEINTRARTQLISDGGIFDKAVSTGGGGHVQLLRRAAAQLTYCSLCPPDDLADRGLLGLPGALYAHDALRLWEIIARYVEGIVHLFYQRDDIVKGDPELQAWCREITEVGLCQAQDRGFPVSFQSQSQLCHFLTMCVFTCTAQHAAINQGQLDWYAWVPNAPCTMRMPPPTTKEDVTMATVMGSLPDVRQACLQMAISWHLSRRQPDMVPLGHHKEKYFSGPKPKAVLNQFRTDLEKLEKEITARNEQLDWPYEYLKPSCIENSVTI
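Hydroperoxide product was detected by ferrous iron/xylenol orange as the 573 to 405 nm absorbance ratio. Arachidonic acid at 40 uM (final) was turned over for 30 min at room temperature by 150 nM human 12hLO, pH 7.0 Hepes buffer, after 15 min compound preincubation.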
TDP1 cell CPT = DT40-hTDP1 cell growth loss with CPT | 420,000 tested, 12% active | chicken DT40 Tdp1-/-;hTDP1 cells + 20 nM CPT, ATP luminescence, 48 h | AID 686979 | Potency, µM (series often up to 46.2 µM), without a hit: at the top dose activity change, negative = growth inhibition, usual class: inhibitors; note: potency is the fitted concentration of half-maximal effect; nearly all actives have a fitted effect of over 55% in size
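Chicken DT40 Tdp1-/- cells stably complemented with human TDP1 were seeded at 400 cells/well in medium containing 20 nM camptothecin, exposed to pin-transferred compounds, and grown at 37 °C for at least 48 hr. Viability was read as ATP luminescence.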
Numbers without * were called inactive; ? = inconclusive; nt = not tested or not shown; [ ] = another dose, or the depositor's remark. Many of the other results were omitted from the sample, so hits are more common in it than they were. Unless noted, calls come from the whole dose curve; as a rule, active = well fitted curve in the direction sought with a large enough effect; inconclusive = small, poorly fitted or top-dose-only effect, or another doubt; inactive = no such curve, though single readings can be large; an effect the other way counts as inactive or inconclusive. Unless noted, % is set by controls: 0 for no effect and ±100 for the full control effect.

SMILES	DT40 TDP1 no CPT	IL-1B inflam inh	HT1080 IDH1KD tx	HT1080NT lethal	12-LOX inh	TDP1 cell CPT
c1ccc(CCc2cn(C[C@H]3CC[C@@H]([C@@H]4CC[C@H](Cn5cc(CCc6ccccc6)nn5)O4)O3)nn2)cc1	15µM*	-4	2%	2%	4%	?
CCCn1c(O)c(C=Nc2ccccc2)sc1=S	?	-9	-4%	-19%	?	-5%
CN(CC(=O)Nc1ccc(OC(F)(F)F)cc1)S(=O)(=O)c1cnc[nH]1	-15%	34	7%	7%	5%	-9%
CCn1ncc(Br)c1C(=O)Nc1ccc(F)c([N+](=O)[O-])c1	?	-97*	16%	5%	-23%	-21%
O=C1N(Cc2cccc(Cl)c2)C[C@@H]2C[C@@H](c3ccc4nonc4c3)N3CCC[C@@]123	18µM*	-29	-22%	-22%	-7%	?
CN(Cc1ccncn1)C(=O)c1ccccc1C1CCNC1 (stereo not drawn)	nt	nt	nt	nt	98%	nt
COc1ccccc1NS(=O)(=O)c1cc([N+](=O)[O-])ccc1N/N=C/c1c[nH]c2ccccc12	?	-81*	?	?	0%	?
COc1ccc(Cl)cc1NC(=O)NC1CCCCC1	?	-9	5%	13%	416%	-14%
COc1ccc(/C=C2\SC(=S)N(CCC(=O)NC3CCCC3)C2=O)cc1OC	16µM*	-10	0%	16%	-6%	?
Cc1ccc(Nc2ncnc(N)n2)cc1C	5%	-11	8%	6%	2%	-14%
O=C(C[n+]1cc(Br)cc2ccccc21)c1ccccc1	18µM*	26	-8%	-6%	?	18µM*
Cn1nc([N+](=O)[O-])nc1Sc1nnnn1-c1cccc(C(=O)O)c1	8%	-9	21%	16%	-6%	2%
CCOC(=O)c1c(S(=O)(=O)N2CCCC(C(=O)N3CCN(c4ccccc4)CC3)C2)c(C)n(C)c1C (stereo not drawn)	?	nt	nt	nt	-19%	15µM*
O=C(N/N=C/c1ccc2c(c1)OCO2)c1cc(-c2ccco2)nc2ccccc12	7.3µM*	20	3.7µM*	4.1µM*	-24%	9.2µM*
COc1ccc(C/C(N)=N/OC(=O)c2cccc([N+](=O)[O-])c2)cc1	?	-12	-9%	-1%	11%	?
COc1ccccc1NC(=O)Nc1ccc(NC(=O)c2ccccc2O)cc1	29µM*	?	-15%	-10%	32%	-27%
COc1ccc(NC(=S)N2CCNC(=O)C2CC(=O)Nc2ccc(C)cc2)cc1 (stereo not drawn)	-16%	?	-17%	-25%	-23%	6%
COc1cccc(/C=N/NC(=O)c2ccc(COc3ccc(Cl)cc3Cl)o2)c1	-7%	-1	-6%[9.24 µM]	?	-3%	-10%
COc1ccccc1CNC(=O)c1cc2cccc3c2n1CCS3	?	nt	nt	nt	-20%	18µM*
COC(=O)c1sc(NC(=O)c2cc(-c3ccccc3)nc3ccccc23)c(C#N)c1C	7.3µM*	7	?	?	-27%	8.2µM*
COc1ccc(-c2cc(C(F)(F)F)nc(NCCc3ccccc3)n2)cc1OC	-25%	nt	nt	nt	-22%	-16%
CCOC(=O)C1(CCOc2ccccc2)CCN(Cc2cccc(F)c2)CC1	5.8µM*	?	-2%	-7%	-20%	16µM*
O=C(CC(CC(=O)c1ccccc1)c1ccncc1)c1ccccc1	?	-2	-13%	4%	-21%	?
CCCn1c(C(C)Nc2nc(-c3ccc(C)cc3)cs2)nc2cc(Cl)c(Cl)cc21 (stereo not drawn)	-36%	36	2%	7%	1%	?
Cc1ccc(C)c(C(=O)COc2ccc(C)nc2[N+](=O)[O-])c1	15µM*	42	?	?	-22%	7.3µM*
